Drawing on PubChem BioAssay (NCATS), this text covers outcome for 40 compounds.

The structures appear in SMILES notation. Results filed as inconclusive are left out. Calls of active or inactive are those of the source. Calls come from the whole dose curve; as a rule, active = well fitted cell-killing curve with a large enough effect; inconclusive = small, poorly fitted or top-dose-only effect; inactive = no such curve, though single readings can be large or run the other way.

The nature of the experiment: qHTS of pediatric cancer cell lines to identify multiple opportunities for drug repurposing: Primary screen for A673 cells (AID 1347092). Note: nearly all actives have a fitted effect of over 45% in size. Conditions: A673 Ewing sarcoma viability, CellTiter-Glo ATP luminescence, 48 h; series mostly up to 46 µM. An excerpt: Drug repurposing or repositioning has been offered as a strategy for drug development in oncology programs. This approach has special potential for childhood cancers and other rare or orphan diseases, where the expected return on new drug development has been a disincentive to pharmaceuticals. […] In this project we exploit the poly-pharmacology of drugs to discover new indications via phenotypic screening of a panel of 19 well-characterized cell lines derived from solid tumors seen in children and adolescents. The goal is to identify approved drugs with previously unrecognized anticancer properties that has the potential to reveal new mechanisms and biological processes involved in carcinogenesis or drug resistance. We employed a titration-based paradigm (quantitative high-throughput screening or qHTS), where all compounds were tested at multiple concentrations for their effect on cell viability. Concentration-response curves (CRCs) were derived directly from the primary screen, and both potency and efficacy values were used to identify compounds with robust bioactivity profiles. We screened the NIH Chemical Genomics Center (NCGC) Pharmaceutical Collection (NPC) and Mechanism Interrogation Plate (MIPE) small molecule collections of approved and investigational compounds against these cell lines; and measured metabolically active cells after 48 hours of compound treatment as a proxy for cell viability. […] Assay Submitter: Nathalia J. Martinez, National Center for Advancing Translational Sciences, National Institutes of Health, Rockville, MD, USA; email: natalia.martinez@nih.gov. Shen, M et al. Quantitative high-throughput phenotypic screening of pediatric cancer cell lines identifies multiple opportunities for drug repurposing. Oncotarget 2017 Dec 19;9(4):4758-4772. PMID 29435139.
The cells were obtained from University of North Carolina (UNC), Pediatric Preclinical Testing Program (PPT), and Coriell Institute (CI). qHTS cell viability assay: Cells were assayed in growth media at a density of 500-1,000 cells/well. Five microliters of cells were dispensed into 1,536-well, white, solid-bottom, TC-treated plates (Greiner Bio One) using a multidrop dispenser and incubated at 37 degrees C, 5% CO2, under a humidified atmosphere for 5 hours. Twenty-three nanoliters of compounds and controls (neutral control DMSO or positive control bortezomib at final concentration of 2.3 uM) were subsequently transferred by Kalypsys pintool. For primary screens, the MIPE collection was tested at 11-point dilutions (final concentrations range from 0.78 nM to 46 µM) and the NPC collection at 8-point dilutions (final concentrations range from 0.59 nM to 46 µM). Compounds tested in follow-up screens were assayed at 11-point dilutions. Cells were incubated for 48 hours, followed by addition of 3 uL of CellTiter-Glo (Promega). After a 15min incubation at room temperature, samples were analyzed for luminescence intensity using a ViewLux High-throughput CCD imager equipped with clear filters.
For `O=C(Cn1ccnc1[N+](=O)[O-])NCCO`, the call was inactive.
For the compound `CC(C)=CCC/C(C)=C/CO`, the compound was called inactive.
As for `CCOc1ccccc1O[C@H](c1ccccc1)[C@H]1CNCCO1`, the outcome was inactive.
For the compound `NCC1CCC(C(=O)Oc2ccc(CCC(=O)O)cc2)CC1` (stereo not given), the compound was called inactive.
For `Nc1ccncc1N`, the call was inactive.
As to `CC(N)CCCC(C)(C)O` (stereo not given), the outcome was inactive.
In the case of `FC(F)(F)C(Cl)Br` (stereo not given), the result was inactive.
As for `CCN(CC)S(=O)(=O)c1ccc(C(=O)O)cc1`, the call was inactive.
For the compound `CCCCCC(C)N` (stereo not given), the compound was classed as inactive.
Regarding `c1ccc2[nH]ccc2c1`, the call was inactive.
`O=C(Cn1ccnc1[N+](=O)[O-])NCc1ccccc1`: the outcome was inactive.
Regarding `NC(=O)CCCCC1CCSS1` (stereo not given), the call was inactive.
For the compound `CC1(C)S[C@@H]2[C@H](N=CN3CCCCCC3)C(=O)N2[C@H]1C(=O)O`, the compound was called inactive.
The entry for `CC(=O)Nc1cccc(O)c1` is “inactive”.
The entry for `CC(C)C[C@@H](N)C(=O)O` is “inactive”; for `CCc1nnc(NS(=O)(=O)c2ccc(N)cc2)s1` it is “inactive”.
Regarding `COCC(=O)Nc1c(I)c(C(=O)NCC(O)CO)c(I)c(C(=O)N(C)CC(O)CO)c1I` (stereo not given), the compound was called inactive.
On to `Cc1c(Cn2ccnc2)c2ccccc2n1CCC(=O)O`, for which the compound was called inactive.
Turning to `O=c1[nH]c(=O)n([C@H]2C[C@H](O)[C@@H](CO)O2)cc1I`, the call was inactive.
Regarding `O=C(O)Cc1cn(-c2ccccc2)nc1-c1ccc(Cl)cc1`, the compound was classed as inactive.
For the compound `CC1CC(OC(=O)c2ccccc2O)CC(C)(C)C1` (stereo not given), the result was inactive.
As to `O=C(O)c1ccc(OCCCOc2ccc(C(=O)O)cc2)cc1`, the compound was classed as inactive.
With `C/C=C/C(=O)N(CC)c1ccccc1C`, the result was inactive.
Turning to `CC(=O)[C@@]1(O)CC[C@H]2[C@@H]3C[C@H](C)C4=CC(=O)C=C[C@]4(C)[C@@]3(F)[C@@H](O)C[C@@]21C`, the call was inactive.
The entry for `CCCCCCCC(=O)OCC(COC(=O)CCCCCCC)OC(=O)CCCCCCC` is “inactive”; for `CC(=O)OCC(COC(C)=O)OC(C)=O` it is “inactive”; for `C=CCOc1ccccc1OCC(O)CNC(C)C` (stereo not given) it is “inactive”.
Consider `CC[N+](C)(CC)CCOC(=O)C1c2ccccc2Oc2ccccc21`, for which the result was inactive.
On to `CCC(C)(CN(C)C)OC(=O)c1ccccc1` (stereo not given), for which the outcome was inactive.
As for `CC[C@]12CCCN3CCc4c(n(c5ccccc45)[C@@](O)(C(=O)OC)C1)[C@@H]32`, the result was inactive.
Regarding `O=C1CC[C@@H](C(=O)O)N1`, the call was inactive.
The entry for `O=C(CCBr)N1CCN(C(=O)CCBr)CC1` is “inactive”; for `Nc1c2c(nc3c1CCC3)CCCC2` it is “inactive”; for `Cc1c(C(=O)NCCO)[n+](=O)c2ccccc2n1[O-]` it is “inactive”.
The entry for `Cc1c(NC(C)C)c(=O)n(-c2ccccc2)n1C` is “inactive”; for `C1CCN2C[C@@H]3C[C@@H](CN4CCCC[C@@H]34)[C@H]2C1` it is “inactive”; for `CNc1c2c(nn1C)CCCC2` it is “inactive”.
In the case of `CC(=O)Nc1ccc(C(=O)O)cc1`, the compound was classed as inactive.
The result for `O=C(NCC(O)CO)c1c(I)c(C(=O)NCC(O)CO)c(I)c(N(CCO)C(=O)CO)c1I` (stereo not given) reads “inactive”.
With `Cc1c(N(C)C)c(=O)n(-c2ccccc2)n1C`, the compound was classed as inactive.
